# Assay outcomes: PubChem BioAssay, several laboratories
# FAS TE block: FAS thioesterase (human) inhibition | recombinant FAS-TE, OMFH fluorogenic substrate, fluorescence endpoint | inhibition, % at 15 µM | actives 0.67% (n = 360,000) | AID 602261;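 active means compounds whose normalised, plate-corrected inhibition of enzyme fluorescence in the single-dose primary screen is 50% or more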
# GC-A act: GC-A (human) enzyme activation. HEK293 GC-A cells, cGMP TR-FRET, EC30 ANP; 0% at EC30 ANP, 100% saturating ANP. actives 0.14% (n = 370,000). P16066. AID 1671463. activation, % at 10 µM; in the data active means activation above about 40%
# ADAM17 inh: ADAM17 inhibition, QFRET primary screen; AID 720648; recombinant ADAM17, EDANS/DABCYL FRET peptide cleavage; inhibition, % at 6.95 µM; P78536; actives 0.83% (n = 370,000);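 active means inhibition above the mean of compounds lying between control limits plus 3 SD, set per campaign, cut at about 8.5% in these data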
# GC-B act: GC-B (human) receptor activation. P20594. HEK293-GC-B cells, CNP EC30, cGMP TR-FRET; 0% at EC30 CNP, 100% saturating CNP. activation, % at 10 µM. actives 0.11% (n = 370,000). AID 1920062;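 active means activation at 10 µM reaching about 35% in either raw or pattern-adjusted values, limit read from the data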
# ADAM10 inh: inhibitors of human ADAM10; O14672; recombinant ADAM10, EDANS/DABCYL FRET peptide cleavage, 3 h; inhibition, % at 7 µM; actives 0.62% (n = 370,000); AID 720582;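 active means inhibition above a per-campaign cutoff equal to the mean of compounds falling between control-based bounds plus 3 SD, cut at about 20% in these data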
# Target sequence (O14672 214-748 limits assumed): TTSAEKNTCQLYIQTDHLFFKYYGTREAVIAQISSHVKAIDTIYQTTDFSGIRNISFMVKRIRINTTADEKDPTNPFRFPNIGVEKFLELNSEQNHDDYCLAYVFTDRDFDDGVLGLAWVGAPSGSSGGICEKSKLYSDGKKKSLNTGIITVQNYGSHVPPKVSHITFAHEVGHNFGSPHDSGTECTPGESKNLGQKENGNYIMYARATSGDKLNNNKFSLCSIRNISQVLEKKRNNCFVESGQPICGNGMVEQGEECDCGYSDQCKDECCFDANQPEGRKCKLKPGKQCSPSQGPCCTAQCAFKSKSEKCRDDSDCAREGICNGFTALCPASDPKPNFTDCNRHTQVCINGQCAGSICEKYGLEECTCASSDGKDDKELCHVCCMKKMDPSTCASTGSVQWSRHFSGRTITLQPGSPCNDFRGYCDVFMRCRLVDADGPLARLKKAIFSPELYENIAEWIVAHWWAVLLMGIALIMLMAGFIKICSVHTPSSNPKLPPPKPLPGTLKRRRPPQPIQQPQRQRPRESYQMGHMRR
# FAS-TE inh conf: FAS thioesterase (human) inhibition, confirmation; inhibition, % at 15 µM; actives 45% (n = 2,300); recombinant FAS-TE, OMFH fluorogenic substrate, fluorescence; shares compounds with FAS TE block;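 active means compounds inhibiting the enzyme by at least 50% at 15 µM in any one of the replicates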
# A number is an active result; n = inactive; x = no result shown. In the library only some 2% were active in any assay of this set; here they are far more common.
SMILES,FAS TE block,GC-A act,ADAM17 inh,GC-B act,ADAM10 inh,FAS-TE inh conf
CC(C)(C)OC(=O)NCCCC[C@H](NC(=O)c1nc[nH]c1C(=O)N[C@@H](CCCCNC(=O)OC(C)(C)C)C(=O)OC(C)(C)C)C(=O)OC(C)(C)C,n,n,n,n,n,x
O=C(COC(=O)c1cc([N+](=O)[O-])ccc1NCCO)Nc1ccc2c(c1)OCO2,77.4,n,n,n,n,51.4
Cc1c(NC(=O)C(C)OC(=O)c2cc(-c3cccc4ccccc34)nc3ccccc23)c(=O)n(-c2ccccc2)n1C (centres undefined),73,n,n,n,n,n
COc1ccc(S(=O)(=O)c2cnc3ccc(OC)cc3c2N2CCC3(CC2)OCCO3)cc1,72,n,n,n,n,60
COc1ccc(C(=O)OCCN(C)C2CN(Cc3cn(Cc4ccccc4Cl)nn3)S(=O)(=O)C2)cc1OC (centres undefined),x,n,n,n,n,x
CN(C)S(=O)(=O)c1cccc(NC(=O)C(c2ccccc2)c2ccccc2)c1,n,n,n,n,n,x
COC(=O)c1cc(C(=O)OCC(=O)c2ccc3c(c2)NC(=O)CO3)cc([N+](=O)[O-])c1,57,n,n,n,n,53
Cc1ccc(NC(=S)N(Cc2cccs2)Cc2cc3cc(C)ccc3[nH]c2=O)cc1,72,n,n,n,n,n
Nc1c(Cl)cc(-c2csc(N3CCCC3c3nc4cc(Cl)c(N5CCCCC5)cc4n3CCCO)n2)cc1Cl (centres undefined),n,n,n,n,n,x
COC(=O)CC1CCc2cc(C)cc(C(=O)CC(C)C)c2O1 (centres undefined),x,n,n,n,n,x
C[C@@]12C(=O)N(c3ccc(Br)cc3)C(=O)N1[C@@H]1c3ccccc3OC[C@@H]1[C@H]2c1ccccc1,61,n,n,n,n,n
COC(=O)[C@]12C[C@H](CC(=O)N3CCCC3)C(=O)N(Cc3cccc4ccccc34)C1=C[C@H](C(C)C)O[C@@H]2C1CC1,x,n,n,n,n,x
COCCCNC(=O)CC1C[C@H](C(=O)N2CCOCC2)[C@@]2(CCC3CCCC3)c3[nH]c4ccc(OC)cc4c3CCN2C1=O (some centres undefined),53,n,n,n,n,64
COCCOc1ccc(C(F)(F)F)cc1NC(=O)Cc1ccc(S(=O)(=O)N2CCOCC2)s1,65.4,n,n,n,n,68.8
CCc1ccc(N=CC23c4ccccc4C(c4ccccc42)C2C(=O)N(c4ccc(OC)cc4)C(=O)C23)cc1 (centres undefined),n,n,n,n,n,x
CCCCCOC(=O)C1=C(C)NC(=O)NC1c1ccc([N+](=O)[O-])cc1 (centres undefined),58,n,n,n,n,57
COc1cc(OC)c(N2CC(C(=O)NCCC3=CCCCC3)CC2=O)cc1Cl (centres undefined),61,n,n,n,n,67
CCOC(=O)CSc1nnc(-c2ccccc2)o1,n,n,n,n,n,x
CCCNC(=O)c1ccc(N2CCC3(CC2)CC(c2cccc(Br)c2)=NO3)c(NC(=O)c2c(Cl)cccc2Cl)c1,54,n,n,n,n,n
Cc1ccccc1CN1CCCCC(NC(=O)Nc2cccc([N+](=O)[O-])c2)C1=O (centres undefined),x,n,n,n,n,x
O=C(CCNC(=O)c1ccc([N+](=O)[O-])cc1)NCCC1=CCCCC1,76,n,n,n,n,83
O=C1c2ccc(-c3ccc(Cl)c(C(F)(F)F)c3)cc2S(=O)(=O)c2cccc(C(=O)N3CCN(c4ccc(Cl)cn4)CC3)c21,67,n,n,n,n,n
Clc1cc(Cl)cc(CNC2CCC23CCC(c2ccccc2)CC3)c1 (centres undefined),x,n,n,n,n,x
Cc1cccc([C@@H]2[C@@H]3C(=O)N(Cc4ccccc4)C(=O)[C@@H]3[C@]3(CC(C)C)C(=O)N(c4cccc(F)c4)C(=O)N23)c1,72,n,n,n,n,n
CCC[C@H]1[C@@H](OC(=O)NCc2ccccc2)CC[C@@]23CCCN2C(=O)CCC[C@@H]13,x,n,n,n,n,x
Cc1c(Cl)cccc1N1C(=O)C(N2C(=O)c3cccc([N+](=O)[O-])c3C2=O)C1c1cccs1 (centres undefined),63,x,x,x,x,n
Cc1ccc(S(=O)(=O)N2c3ccccc3C[C@H]2CCC(=O)c2ccccc2)cc1,x,n,n,n,n,x
COc1cccc(OCC(C)CN2CCC(C(O)(c3ccccc3)c3ccccc3)CC2)c1 (centres undefined),x,n,n,n,n,x
